15 compounds from PubChem BioAssay (NCI) can be followed below.

What all share (experiment): NCI-60 one-dose screen, 48 h (100 = growth as untreated, 0 = no growth, -100 = all killed)
Common to all, as to conditions: 10 µM unless noted

The test system of test [1] is T-47D breast.
In test [2] the test system is BT-549 breast.
The subject of test [3] is MDA-MB-435 melanoma.
Test [4] concerns SW-620 colon.
Test [5] concerns MCF7 breast.
The test system of test [6] is HCT-116 colon.
The subject of test [7] is HCC-2998 colon.
For test [8], the system named is KM12 colon.

About 83,000 compounds went through this panel and 20% of them were active in at least one assay; those are over-represented in the sample as a whole.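 Note: values are percent growth. 100 is the growth of untreated cells, values between 100 and 0 indicate rising inhibition; between -100 and 0 indicates cell death.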 Unmarked numbers belong to inactive results. Calls of active or inactive are those of the source. The calls were made as follows: active = growth percent below 10; inactive = the rest.

As to `O=C(CSc1nnc(-c2cc(-c3ccccc3)nc3ccccc23)o1)c1ccc(Br)cc1`, the growth in test [1] is 102%; in test [2] it was 96.9%; in test [3], 104%; in test [4], 107%; in test [5], 111%; in test [6], 101%. Also, the figures for the growth in test [7] and in test [8] were 113% and 107%, respectively.

`Clc1ccc2[nH]cc(-c3cncn3CCc3ccccc3)c2c1`: the growth in test [1] was 13.2%; in test [2] it was 40.3%; in test [3], 50.9%; in test [4], 72.8%; in test [5] it was 53.2%; in test [6], 44.1%. Besides, the growth in test [7] was 89.2%; in test [8], 72.9%.

With `[N-]=[N+]=NCc1ncc(-c2ccc(C(F)(F)F)cc2)c(NC2CCCCCC2)n1`, the growth was 63.1% [50 µM] in test [1]; 81.9% [50 µM] in test [2]; 61.6% [50 µM] in test [3]; 75.4% [50 µM] in test [4]; 66.2% [50 µM] in test [5]; 40.5% [50 µM] in test [6]. Besides, the growth is 85.8% [50 µM] in test [7] and 46.8% [50 µM] in test [8].

As for `OC(c1ccccc1)C(NCc1ccccc1)c1ccccc1` (stereo not given), the growth is 91.7% in test [1]; 98.7% in test [2]; 78.9% in test [3]; 92.9% in test [4]; 97.1% in test [5]; 66.1% in test [6]. The growth in test [7] is 105%; in test [8], 102%.

Regarding `Nc1ccccc1-c1ccn[nH]1`, the growth in test [1] is 93.5%; in test [2] it was 91.2%; in test [3] it was 93.2%; in test [4], 96.7%; in test [5], 100%; in test [6] it was 92.7%. The results for the growth in test [7] and in test [8] were 97.2% and 82.3%, respectively.

In the case of `Cc1cc2ccccn2c1C(=O)c1ccc(C(=O)c2ccccc2)cc1`, the growth in test [1] was 77.3%; in test [2], 92.5%; in test [3], 91.3%; in test [4] it was 84.2%; in test [5] it was 96.5%; in test [6], 88.7%. Further, the growth in test [7] was 83.8%; in test [8], 113%.

As to `COc1ccc(N2CCN(CC(=O)N3CCN(c4nnc(-c5ccccc5)c(-c5ccccc5)n4)CC3)CC2)cc1`, the growth in test [1] was 20.1%; in test [2], 47.8%; in test [3] it was 45.2%; in test [4], 54.6%; in test [5] it was 36.4%; in test [6], 29.5%. Further, the growth in test [7] was 62.4%; in test [8], 37.2%.

Consider `O=C1/C(=C\c2coc3ccccc3c2=O)c2ccccc2N1c1c(Cl)cccc1Cl`, for which the growth in test [1] is 30%; in test [2], 41.1%; in test [3], 14.5%; in test [4] it was 35%; in test [5], 31.6%; in test [6], 35.6%. Moreover, the growth in test [7] was 53%; in test [8] it was 27.1%.

On to `COc1ccc(/C=C/C(=O)c2cccc(NS(C)(=O)=O)c2)cc1`, for which the growth in test [1] is 70.6%; in test [2], 105%; in test [3], 90%; in test [4], 50.5%; in test [5], 50.4%; in test [6], 21%. Also, the growth in test [7] was 111%; in test [8], 38.5%.

Consider `CCOc1cc(CCNS(=O)(=O)c2ccc(C)cc2)c(C(C)=O)cc1OCC`, for which the growth in test [1] is 66% [100 µM]; in test [2] it was 73.4% [100 µM]; in test [3] it was 99.4% [100 µM]; in test [4], 92.9% [100 µM]; in test [5] it was 94.9% [100 µM]; in test [6] it was 77.6% [100 µM]. Moreover, the growth is 95.5% [100 µM] in test [7] and 67.2% [100 µM] in test [8].

In the case of `c1ccc(COc2ccc(Nc3ncnc4c3cnn4-c3ccccc3)cc2)cc1`, the growth in test [1] was 100%; in test [2], 106%; in test [3], 90.1%; in test [4] it was 98.7%; in test [5], 101%; in test [6], 106%. The growth in test [7] is 108%; in test [8], 98.2%.

Take `CCOc1cc(/C=C/C(=O)CC(=O)/C=C/c2ccc(OC(=O)CNCCN(CC)CC)c(OCC)c2)ccc1OC(=O)CNCCN(CC)CC`: the growth was 36.9% in test [1]; -77.2% (active) in test [2]; -21.6% (active) in test [3]; -58.1% (active) in test [4]; 7.36% (active) in test [5]; -84.7% (active) in test [6]. Moreover, the growth in test [7] was -71.2% (active); in test [8], -60.2% (active).

On to `Cc1ccc(/C=C/C(=O)c2ccc(F)cc2)s1`, for which the growth was 62.9% in test [1]; 76.7% in test [2]; 52.1% in test [3]; 30.4% in test [4]; 35.9% in test [5]; 25.8% in test [6]. In addition, the growth in test [7] was 88%; in test [8] it was 67.3%.

In the case of `N#CC(C#N)C(C#N)C#N`, the growth was 87.9% in test [1]; 89.5% in test [2]; 99.8% in test [3]; 99.1% in test [4]; 95.5% in test [5]; 86.8% in test [6]. Moreover, the growth in test [7] is 98.4%; in test [8], 102%.

In the case of `COc1cc(/C=C2\SC(N3CCCCC3)=NC2=O)ccc1OCCCCCCOc1ccc(/C=C2\SC(N3CCCCC3)=NC2=O)cc1OC`, the growth in test [1] is 21.9%; in test [2] it was -36.6% (active); in test [3], -48% (active); in test [4], -24.7% (active); in test [5] it was 16.6%; in test [6], -64.3% (active). For the same compound, the results for the growth in test [7] and in test [8] were -76.5% (active) and -72.1% (active), respectively.
